Results as given in PubChem BioAssay AID1159580 (chemical genetic matrix, 2015).
Several values for one entry are separate records, joined by “and”; a condition that tells them apart may be missing. Equal entries are not always repeated. The campaign covered roughly 5,500 compounds. About 2,000 (36%) were called active. Not shown: some 18% with an inconclusive outcome. Cut-off read from the data, not from the text of the source: active = normalized growth mostly below about 0.91 (no sharp cut-off); inconclusive = no clear call, values can overlap the other calls; inactive = mostly above about 0.92. This is one part of the list.

Test: chemical genetic growth profiling, strain panel (AID 1159580);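 note: tested at 20 µM; growth read once vehicle control cultures reached saturation at 30 °C; 1 = growth at the plate median or of vehicle wells; lower values mean less growth of the strain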
Conditions: S. cerevisiae deletion strains, growth OD

Measured: normalized growth

O=C1C=CC2=C3c4cc(O)c(O)cc4CC3(O)COC2=C1O (centres undefined)
inactive: locus YAL021C, strain ccr4, hits give low values 0.933 | locus YAL026C, strain drs2, hits give low values 0.945 | locus YAL030W, strain snc1, hits give low values 1.02 | locus YBL061C, strain skt5, hits give low values 0.993 | locus YBR009C, strain hhf1, hits give low values 0.999 | locus YBR021W, strain FUR4, hits give low values 1.04 | locus YBR023C, strain chs3, hits give low values 0.949 | locus YBR171W, strain sec66, hits give low values 1.06 | locus YBR229C, strain ROT2, hits give low values 0.996 | locus YBR231C, strain swc5, hits give low values 0.929 | locus YBR279W, strain paf1, hits give low values 0.964 | locus YCL011C, strain gbp2, hits give low values 1.02 | locus YCL016C, strain dcc1, hits give low values 1.01 | locus YCL029C, strain bik1, hits give low values 1.04 | locus YCL061C, strain MRC1, hits give low values 1.01 | locus YCL069W, strain vba3, hits give low values 1.03 | locus YCR088W, strain abp1, hits give low values 1.05 | locus YDL005C, strain med2, hits give low values 1.06 | locus YDL035C, strain GPR1, hits give low values 0.904 | locus YDL040C, strain nat1, hits give low values 1.04 | locus YDL074C, strain BRE1, hits give low values 0.898 | locus YDL101C, strain DUN1, hits give low values 0.946 | locus YDL134C, strain PPH21, hits give low values 0.942 | locus YDL185W, strain tfp1, hits give low values 0.997 | locus YDL192W, strain arf1, hits give low values 0.998 | locus YDR001C, strain nth1, hits give low values 1.04 | locus YDR101C, strain arx1, hits give low values 1.06 | locus YDR137W, strain rgp1, hits give low values 0.972 | locus YDR159W, strain sac3, hits give low values 1.13 | locus YDR195W, strain ref2 1.11 | locus YDR297W, strain sur2, hits give low values 1.01 | locus YDR318W, strain mcm21, hits give low values 1.01 | locus YDR334W, strain swr1, hits give low values 0.992 | locus YDR335W, strain msn5, hits give low values 1.01 | locus YDR388W, hits give low values 1.03 | locus YDR392W, strain spt3, hits give low values 1.03 | locus YDR502C, strain sam2, hits give low values 1.01 | locus YEL003W, strain gim4, hits give low values 1.01 | locus YEL037C, strain rad23, hits give low values 1.01 | locus YEL061C, strain CIN8 (second series), hits give low values 1.04 | locus YEL061C, strain CIN8, hits give low values 0.964 | locus YER015W, strain faa2, hits give low values 0.99 | locus YER016W, strain bim1, hits give low values 1.04 | locus YER110C, hits give low values 1.05 | locus YER111C, strain swi4, hits give low values 1.01 | locus YER155C, strain BEM2 (second series), hits give low values 1.03 | locus YER155C, strain BEM2, hits give low values 1.05 | locus YER167W, strain BCK2, hits give low values 1.06 | locus YFR010W, strain ubp6, hits give low values 0.985 | locus YGL078C, strain dbp3, hits give low values 1.02 | locus YGL086W, strain mad1, hits give low values 1.02 | locus YGL167C, strain pmr1, hits give low values 1.03 | locus YGL173C, strain kem1, hits give low values 0.947 | locus YGL227W, strain vid30, hits give low values 1.06 | locus YGL240W, strain doc1, hits give low values 1.11 | locus YGL248W, strain PDE1, hits give low values 0.934 | locus YGL253W, strain hxk2, hits give low values 0.959 | locus YGR078C, strain PAC10, hits give low values 0.957 | locus YGR135W, strain pre9, hits give low values 0.985 | locus YGR252W, strain gcn5, hits give low values 0.966 | locus YHR013C, strain ard1, hits give low values 0.901 | locus YHR030C, strain SLT2, hits give low values 0.999 and 0.987 | locus YHR079C, strain IRE1 (second series), hits give low values 1.03 | locus YHR079C, strain IRE1, hits give low values 1.01 | locus YHR094C, strain hxt1, hits give low values 1.05 | locus YHR129C, strain ARP1, hits give low values 0.967 | locus YHR142W, strain chs7, hits give low values 0.943 | locus YHR200W, strain rpn10, hits give low values 1.03 | locus YIL066C, strain RNR3, hits give low values 0.881 | locus YIL073C, strain SPO22, hits give low values 0.812 | locus YIL125W, strain kgd1, hits give low values 1.01 | locus YIR030C, strain dcg1, hits give low values 1.03 | locus YJL092W, strain hpr5, hits give low values 1.04 | locus YJL095W, strain BCK1 (second series), hits give low values 1.01 | locus YJL095W, strain BCK1, hits give low values 0.926 and 1.02 | locus YJL115W, strain asf1, hits give low values 1.05 | locus YJL129C, strain trk1, hits give low values 1.09 | locus YJL134W, strain LCB3, hits give low values 0.999 | locus YJL154C, strain vps35, hits give low values 1.03 | locus YJL164C, strain tpk1, hits give low values 0.968 | locus YJL166W, strain qcr8, hits give low values 0.995 | locus YJL168C, strain set2, hits give low values 1.01 | locus YJL187C, strain SWE1, hits give low values 0.986
active: locus YAL013W, strain DEP1, hits give low values 0.873 | locus YDR069C, strain doa4, hits give low values 0.896 | locus YDR162C, strain NBP2, hits give low values 0.789 | locus YGR229C, strain SMI1, hits give low values 0.557 | locus YHR027C, strain rpn1, hits give low values 0.908 | locus YJL187C, strain SWE1 (second series), hits give low values 0.826
